Here are results for 40 molecules from PubChem BioAssay AID1347172 (National Center for Advancing Translational Sciences (NCATS), 2019).

Inconclusive results are not listed. Entries that show only a call come without a potency. Calls of active or inactive are those of the source. Calls follow the shape of the dose curve; as a rule, active = well fitted inhibition curve with a large enough effect; inconclusive = small, poorly fitted or top-dose-only effect; inactive = flat fitted curve, though single readings scatter.

This experiment in a line: Secondary qRT-PCR qHTS assay for selected Zika virus inhibitors. To be noted: Vero cells ZIKV infection, NS5 RNA qRT-PCR, 24 h; series mostly up to 32.6 µM. The text has this: Assay Submitters (PI): Avindra Nath, Ph.D., National Institute of Neurological Disorders and Stroke (NINDS), Bethesda, MD Radhakrishnan Padmanabhan, Ph.D., Georgetown University (GU), Washington D.C. Zika Virus causes congenital defects, including microcephaly and is associated with Guillain-Barre syndrome, eningoencephalitis and myelitis in infected adult. […] Using a target-based approach, we hope to establish a screening paradigm to uncover novel, cell-active NS2B-NS3 protease (Zika Virus) specific inhibitors from NCATS' collection of small molecules using qHTS. […] Four assay panel was created to identify potential Zika Virus inhibitors. Namely, (1) GU unlinked NS2B-NS3 AMC tagged protease qHTS, (2) GU unlinked NS2B-NS3 Rhodamine tagged protease qHTS, (3) NINDS linked NS2B-NS3 AMC tagged protease qHTS, (4) NINDS linked NS2B-NS3 Rhodamine tagged protease qHTS. Inhibitors of the Zika virus primary screens are confirmed using qRT-PCR secondary assays, qRT-PCR mCherry orthogonal assay, and qRT-PCR viability counterscreen. Early Translation Branch (ETB) National Center for Advancing Translational Sciences (NCATS), Rockville, MD National Institute of Health (NIH), Bethesda, Maryland
384-well ZIKV qRT-PCR Assay: Vero cells were treated with the indicated compounds at different concentrations, infected with ZIKV (MOI=1) and incubated at 37 degrees C for 3 hours to permit virus invasion. After 3 hr, supernatant was removed, and cells were washed once to remove extracellular virus. After a further 21 hr incubation, infected cells were washed three times with cold PBS (4 degrees C). Plates were then process using the TaqmanGene Expression Cells-to-Ct Kit (ThermoFisher Scientific) following the manufactures protocol. Primers directed to the NS5 sequence (F-[…]; R-GCTCGGCCAATCAGTTCA) along with Taqman probe (FAM-[…]-BHQ; Biosearch Technologies) were used to quantify drug inhibition of viral load. Reactions were run at initial 95 degrees C for 10 min, then 40 cycles of 95 degrees C for 20 sec and 60 degrees C for 40 sec using a LightCycler 480 (Roche). Relative viral copy numbers were generated by normalizing to cells treated with vehicle.
For the molecule `CC(=O)N1c2ccc(-c3ccc(C(=O)O)cc3)cc2C(Nc2ccc(Cl)cc2)CC1C` (stereo not given), the Potency result was “inactive”.
The same measure, in the same setting: under `Nc1ccn([C@@H]2O[C@H](CO)[C@@H](O)C2(F)F)c(=O)n1` stands “inactive”; under `CO[C@H]1C[C@@H](O[C@@H]2/C(C)=C/C[C@@H]3C[C@@H](C[C@]4(CC[C@H](C)[C@@H](C5CCCCC5)O4)O3)OC(=O)[C@@H]3C=C(C)/C(=N/O)[C@H]4OC/C(=C\C=C\[C@@H]2C)[C@]43O)O[C@@H](C)[C@H]1O`, 3.98 µM (active); under `CCc1oc2ccccc2c1C(=O)c1cc(Br)c(O)c(Br)c1`, “inactive”.
Same read-out and setting: then `Oc1c(Cl)cc(Cl)c(Cl)c1Cc1c(O)c(Cl)cc(Cl)c1Cl`, with 35.5 µM (active); and `CC(C)c1cccc2c(-c3ccccc3)cc(-c3ccc(-c4ccc(C(=O)O)cc4)[nH]3)nc12`, with 10 µM (active).
On to `CC(=O)Nc1ccc([C@H](C)C(=O)Nc2ncc(C(C)C)s2)cc1`, for which the Potency entry is “inactive”.
On the same count and under the same terms, under `CC1=C(C(=O)OCc2ccccc2)C(c2ccc(-c3ccccc3)cc2)NC(=O)N1CCCCCC(=O)O` (stereo not given) stands “inactive”.
On to `CC(=O)O[C@@H]1C[C@]2(C)[C@@]3(CCC4[C@@]5(C)CC[C@H](O[C@@H]6O[C@H](C(=O)O)[C@@H](O)[C@H](O[C@@H]7O[C@H](CO)[C@H](O)[C@H](O)[C@H]7O[C@@H]7O[C@@H](C)[C@H](O)[C@@H](O)[C@H]7O[C@@H]7OC[C@](O)(CO)[C@H]7O)[C@H]6O[C@@H]6O[C@H](CO)[C@H](O)[C@H](O)[C@H]6O)C(C)(C)C5CC[C@]42C)O[C@@H](O)[C@]12C3CC(C)(C)[C@@H](OC(=O)/C=C/c1ccc(O)c(O)c1)[C@@H]2OC(=O)/C=C/c1ccccc1` (stereo not given in full), for which the activity change, negative = inhibition is -6.06% [at 6.77 µM] (inactive).
Take `N#Cc1ccc(N2N=C3c4ccc(C(=O)O)cc4CC[C@@H]3[C@@H]2C2CCCC2)cc1Cl`: the Potency result is “inactive”.
As for `O=C(O)c1ccc(S(=O)(=O)N(Cc2ccc(OC(F)(F)F)cc2)c2ncc(C(F)(F)F)cc2Cl)cc1`, the Potency result was “inactive”.
Still for that read-out and setting: under `CN(CC(=O)N(Cc1ccc(C2CCCCC2)cc1)c1ccc(C(=O)O)cc1)S(=O)(=O)c1c(F)c(F)c(F)c(F)c1F` stands 12.6 µM (active); under `O=S(=O)(Nc1cc(Cl)c(Oc2cnc3ccccc3c2)c(Cl)c1)c1ccc(Cl)cc1Cl`, 22.4 µM (active); under `O=C(O)c1ccc(O)c2ncc(N3CCCN(CCc4cccc5ccccc45)CC3)cc12`, “inactive”.
With `CC[C@H](C)[C@H]1O[C@]2(CC[C@@H]1C)C[C@@H]1C[C@@H](C/C=C(\C)[C@@H](O[C@H]3C[C@H](OC)[C@@H](O[C@H]4C[C@H](OC)[C@@H](O)[C@H](C)O4)[C@H](C)O3)[C@@H](C)/C=C/C=C3\CO[C@@H]4[C@H](O)C(C)=C[C@@H](C(=O)O1)[C@]34O)O2`, the Potency is 3.98 µM (active).
Still for that read-out and setting: under `CCOC(=O)c1ccc(NC(=O)CSc2nc(-c3ccc(F)cc3)cc(C(F)(F)F)c2C#N)cc1` stands “inactive”; under `O=C(N/N=C/c1ccc(O)c(O)c1)c1cc2ccccc2cc1O`, “inactive”.
Still for that read-out and setting: under `Oc1cc2ccccc2c2ccccc12` stands 22.4 µM (active); under `CC(C)c1ccc2c(c1)c(SC(C)(C)C)c(CC(C)(C)C(=O)O)n2Cc1ccc(Cl)cc1`, 10 µM (active).
On the same count and under the same terms, then `CCOc1nc2cccc(C(=O)OC(C)OC(=O)OC3CCCCC3)c2n1Cc1ccc(-c2ccccc2-c2nn[nH]n2)cc1` (stereo not given), with 12.6 µM (active).
For `COc1cc(C(=O)NS(=O)(=O)c2ccccc2C)ccc1Cc1cn(C)c2ccc(NC(=O)OC3CCCC3)cc12`, the Potency entry is “inactive”.
Same read-out and setting: under `O=C(O)C1(Cc2cccc(Nc3nccs3)n2)CCC(Oc2cccc(Cl)c2F)CC1` (stereo not given) stands “inactive”; under `O=C(O)CC1CCC(c2ccc(-c3ccc(Nc4ccc(C(F)(F)F)nc4)cn3)cc2)CC1` (stereo not given), “inactive”.
Still for that read-out and setting: under `COc1ccc(NS(=O)(=O)c2ccc(NS(=O)(=O)c3ccc4c(c3)OCCO4)cc2)cc1` stands “inactive”.
Take `O=C(O)c1c(Sc2ccccc2)c2cc(Cl)ccc2n1Cc1ccc(Cl)cc1`: the Potency result was “inactive”.
Still for that read-out and setting: under `O=C(O)c1ccc(-n2nc(-c3ccccc3O)nc2-c2ccccc2O)cc1` stands “inactive”.
Same read-out and setting: under `CN(C)[C@@H]1C(=O)C(C(N)=O)=C(O)[C@@]2(O)C(=O)C3=C(O)c4c(O)cccc4C[C@H]3C[C@@H]12` stands “inactive”; under `Cc1ccc2[nH]c(=O)c(C3=NN(C(=O)CCC(=O)O)C(c4ccc(Br)cc4)C3)c(-c3ccccc3)c2c1` (stereo not given), “inactive”.
Still for that read-out and setting: then `CC(C)(C)Sc1c(CC(C)(C)C(=O)O)n(Cc2ccc(Cl)cc2)c2ccc(OCc3ccc4ccccc4n3)cc12`, with 25.1 µM (active); and `CC1(C)CCC(C)(C)c2cc3c(cc21)Sc1ccccc1N=C3c1ccc(C(=O)O)cc1`, with “inactive”; and `CC(=O)OC12CC(C)C(OC(=O)c3ccccc3)C1/C=C(/C)C(OC(=O)c1ccccc1)CC(=O)C(C)(C)/C=C/C(C)C2=O` (stereo not given), with “inactive”.
As to `COc1cc(C)c(C(=O)OC2C(C)OC(OC3CCC(C)C4C3C=C(C)C3/C(C)=C\CC/C(C)=C/C5(C)C=C(C(=O)O)C(C)CC56OC(=O)/C(=C(\O)C34C)C6=O)C(O)C2O)c(OC)c1` (stereo not given), the activity change, negative = inhibition was -1.08% [at 8.13 µM] (inactive).
As to `CC(C)=CCc1c2c(c3occ(-c4ccc(O)c(O)c4)c(=O)c3c1O)C=CC(C)(C)O2`, the Potency was 4.47 µM (active).
Same read-out and setting: under `CC1(C)CC[C@]2(C(=O)O)CC[C@]3(C)C(=CCC4[C@@]5(C)C[C@@H](O)[C@H](O)C(C)(C)C5CC[C@]43C)C2C1` (stereo not given in full) stands “inactive”.
Still for that read-out and setting: then `O=C(O)c1ccc(CCCc2ccc(OCCc3ccc(F)cc3)cc2)o1`, with “inactive”; and `Cc1cc(C(C#N)c2ccc(Cl)cc2)c(Cl)cc1NC(=O)c1cc(I)cc(I)c1O` (stereo not given), with 22.4 µM (active).
Same read-out and setting: then `CN(Cc1ccc(C(=O)O)cc1)c1ccc(OCc2c(-c3c(Cl)cccc3Cl)noc2C2CC2)nc1C(F)(F)F`, with 14.1 µM (active).
As to `CCOc1ccc(-c2cc(NC(=O)c3c(F)cccc3F)c(C(=O)O)s2)cc1`, the Potency result was “inactive”.
On the same count and under the same terms, then `Nc1ncnc2c([C@@H]3N[C@H](CO)[C@@H](O)[C@H]3O)c[nH]c12`, with “inactive”; and `CC(Oc1ccccc1)C(=O)Nc1ccc(C(=O)OCc2cc(=O)n3nc(C4CC4)sc3n2)cc1` (stereo not given), with “inactive”.
